Drawing on PubChem BioAssay, this text covers composite z-score, z-score and composite Z-score for five compounds.

Assay [1] deals with Human papillomavirus type 1a protein E7 (residues 44-93). In words: small molecules binding HPV E7 44-93 – biochemical, small-molecule microarray, residues 44-93, 635 nm fluorescence, primary screen (AID 1108).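 Also: E7 fragment applied at 1 µg/mL in TBST for 1 h at 4 C; score combines spot fluorescence with its signal to noise ratio.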 The settings on record: fluorescence 635 nm, higher = more signal.
The nature of assay [2]: hepatitis C replication reporter changes, two-sided – Huh7 cells, luciferase reporter, HCV replication inhibitor project, primary screen (AID 1109).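 Also: huh7 hepatoma cells harbouring a luciferase neomycin HCV replicon reporter; luciferase luminescence as measure of HCV replicon replication; test concentration not given here.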 Conditions: Huh7 HCV replicon luciferase reporter, 48 h; higher = more signal.
Assay [3] has as its target Left-right determination factor 2 (Homo sapiens) (UniProt O00292). In words: small molecules binding LEFTY2 protein – biochemical, small-molecule microarray, 635 nm fluorescence scan, primary screen (AID 1110). Conditions: higher = more signal.
Assay [4] addresses Calmodulin-1 (Homo sapiens) (UniProt P0DP23). In words: small molecules binding calmodulin-1 with EGTA – biochemical, small-molecule microarray, Cy5-labelled CALM1, profiling panel (AID 1111).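 Also: labelled calmodulin applied in Tris saline Tween buffer holding calcium plus EGTA and DTT.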 The settings on record: Cy5-CALM1 binding fluorescence, higher = more signal.
Assay [5] shares this target. Kind of assay: small molecules binding Ca-loaded calmodulin-1 – biochemical, small-molecule microarray, Cy5-labelled CALM1, plus calcium, artefact control for SMM control-protein annotation, profiling panel (AID 1112).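 Also: score merges spot fluorescence with signal to noise from triplicate slides.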 Conditions: Cy5-CALM1 binding fluorescence, higher = more signal.
Assay [6] in a line: probe aWnt5a binding to arrayed compounds – biochemical, biotinylated probe, 635/667 nm fluorescence, primary screen (AID 1113).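 Also: score merges 667 nm fluorescence intensity with signal-to-noise per printed feature.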 The settings on record: small-molecule microarray, higher = more signal.
A short description of assay [7]: probe aShh binding to arrayed compounds – biochemical, biotinylated probe, 635/667 nm fluorescence, primary screen (AID 1114).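 Also: probe is biotin-labelled aShh protein from a stem cell growth factor screen; measures binding of labelled protein to compounds printed on the slide; score merges feature fluorescence at 667 nm with signal-to-noise.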 The settings on record: small-molecule microarray, higher = more signal.
Assay [8] can be described thus: probe aNog binding to arrayed compounds – biochemical, biotinylated probe, 635/667 nm fluorescence, primary screen (AID 1115).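 Also: probe is biotinylated aNog protein used at 0.15 µg/mL for 1 h at 4 C; z-score combines 667 nm fluorescence of each spot with its signal to noise.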 The settings on record: small-molecule microarray, higher = more signal.
Assay [9] addresses Torsin-1A-interacting protein 1 (Homo sapiens) (UniProt Q5JTV8). In words: compound microarray binding of lysate hLAP1 – cell lysate, small-molecule microarray, COS7 lysate, 635/667 nm fluorescence, primary screen (AID 1116). The settings on record: 635 nm fluorescence, higher = more signal.
For assay [10], the target named is Alpha-bungarotoxin (Bungarus multicinctus) (UniProt P60615). Kind of assay: compounds binding labelled alpha-BTX control protein – biochemical, small-molecule microarray, Alexa647 label, 635/667 nm fluorescence, artefact control for SMM control protein annotation, profiling panel (AID 1117). Conditions: alpha-BTX-A647 binding fluorescence, higher = more signal.
Alpha-bungarotoxin (Bungarus multicinctus), sequence (P60615 whole entry, looked up): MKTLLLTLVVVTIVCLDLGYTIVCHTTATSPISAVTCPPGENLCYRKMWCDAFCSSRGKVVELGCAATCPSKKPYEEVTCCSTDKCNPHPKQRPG
The target in the next assay is Albumin (Bos taurus) (UniProt P02769). In words: compounds binding labelled BSA control protein – biochemical, small-molecule microarray, Alexa647 label, 635/667 nm fluorescence, artefact control for SMM control protein annotation, profiling panel (AID 1118).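 Also: score merges 667 nm emission intensity and signal-to-noise per printed compound spot.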 The settings on record: BSA-A647 binding, fluorescence 635 nm, higher = more signal.
Albumin (Bos taurus), sequence (P02769 whole entry, looked up): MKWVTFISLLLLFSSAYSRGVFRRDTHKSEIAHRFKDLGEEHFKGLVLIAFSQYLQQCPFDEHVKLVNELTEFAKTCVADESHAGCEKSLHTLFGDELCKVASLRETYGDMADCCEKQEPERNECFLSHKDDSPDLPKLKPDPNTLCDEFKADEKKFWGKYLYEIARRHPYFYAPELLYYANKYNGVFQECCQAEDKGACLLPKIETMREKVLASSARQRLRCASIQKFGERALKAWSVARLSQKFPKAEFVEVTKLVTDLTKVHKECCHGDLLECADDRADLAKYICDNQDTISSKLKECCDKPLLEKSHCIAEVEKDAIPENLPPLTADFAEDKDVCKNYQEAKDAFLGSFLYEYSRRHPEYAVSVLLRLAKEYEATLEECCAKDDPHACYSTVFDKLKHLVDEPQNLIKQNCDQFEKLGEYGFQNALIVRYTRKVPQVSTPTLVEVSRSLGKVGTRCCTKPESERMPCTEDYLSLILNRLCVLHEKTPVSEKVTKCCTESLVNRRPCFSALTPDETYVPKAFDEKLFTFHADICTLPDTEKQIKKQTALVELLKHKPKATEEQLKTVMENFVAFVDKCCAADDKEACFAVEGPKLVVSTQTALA
A short description of assay [11]: probe aXIP binding to arrayed compounds – biochemical, NeuroSMM set, 635/667 nm fluorescence, primary screen (AID 1119).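 Also: probe is the protein aXip251-270 applied at 1 µg/mL to compound-printed slides; binding of probe to printed compounds measured as 667 nm fluorescence plus signal to noise.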 The settings on record: small-molecule microarray, higher = more signal, called active from +8 up or from −8 down.
Assay [12] in a line: probe aNOTCH3 binding on compound microarray – biochemical, small-molecule microarray, 635/667 nm fluorescence, primary screen (AID 1120).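 Also: probe is a biotin-tagged antibody raised against NOTCH3 rather than NOTCH3 protein; score merges spot fluorescence near 667 nm with spot signal to noise.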 The settings on record: higher = more signal.
A short description of assay [13]: probe aNOTCH2 binding on compound microarray – biochemical, small-molecule microarray, 635/667 nm fluorescence, primary screen (AID 1121).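 Also: score merges feature fluorescence read at 667 nm with its signal to noise.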 Conditions: higher = more signal.
For assay [14], the target named is Carbonic anhydrase 2 (Homo sapiens) (UniProt P00918). Kind of assay: compounds binding carbonic anhydrase 2 – biochemical, small-molecule microarray, Alexa647-labelled CAII, profiling panel (AID 1122). The settings on record: CAII-A647 binding fluorescence, higher = more signal.
A short description of assay [15]: COS7 lysate on small-molecule microarray, probe aHis, 635 nm (AID 1123).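 Also: z-score combines 667nm fluorescence intensity with signal-to-noise per printed compound spot.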 Conditions: COS7 cell lysate, fluorescence, higher = more signal.
Assay [16] can be described thus: probe aLAP1 signal on lysate-treated microarray – cell lysate, small-molecule microarray, COS7 lysate, primary screen (AID 1124).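 Also: lysate comes from COS7 cells expressing LAP1 and is applied at 0.3 µg/mL; score merges spot fluorescence near 667 nm with signal-to-noise over triplicate slides.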 The settings on record: probe aLAP1, fluorescence, higher = more signal.
The test system of the next assay is Sam68 (KHDRBS1). Kind of assay: compounds binding KHDRBS1 protein – biochemical, small-molecule microarray, 635 nm fluorescence, primary screen (AID 1125).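 Also: score merges 667 nm channel intensity with signal to noise over triplicate slides.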 Conditions: higher = more signal.
Assay [17] concerns Chordin-like protein 2 (CHRDL2). Kind of assay: compounds binding chordin-like 2 – biochemical, small-molecule microarray, 635 nm fluorescence, primary screen (AID 1126).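 Also: printed compound slides probed with Chrdl2 protein at 4 µg/mL for 1 h at 4 C; score merges 667 nm emission intensity with signal to noise over three replicate slides.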 Conditions: fluorescence 635 nm, higher = more signal.
The target of assay [18] is Concanavalin-A (Canavalia ensiformis) (UniProt P02866). Kind of assay: compounds binding concanavalin A lectin – biochemical, small-molecule microarray, Alexa647 label, 635 nm, artefact control for SMM control protein annotation, primary screen (AID 1127).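 Also: z combines 667 nm emission intensity with signal-to-noise across three replicate slides.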 Conditions: ConA-A647 binding fluorescence, higher = more signal.
Concanavalin-A (Canavalia ensiformis), sequence (P02866 whole entry, looked up): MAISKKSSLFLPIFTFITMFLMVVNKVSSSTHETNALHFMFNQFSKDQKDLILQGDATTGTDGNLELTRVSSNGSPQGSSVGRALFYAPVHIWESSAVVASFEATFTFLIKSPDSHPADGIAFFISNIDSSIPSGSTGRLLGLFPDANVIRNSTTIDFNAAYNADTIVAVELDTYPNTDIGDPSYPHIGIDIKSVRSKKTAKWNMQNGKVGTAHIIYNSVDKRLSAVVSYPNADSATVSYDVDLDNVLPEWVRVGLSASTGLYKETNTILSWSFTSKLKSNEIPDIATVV

SMILES strings stand for the structures. Activity calls are given as the source filed them.

Torsin-1A-interacting protein 1 (Homo sapiens), sequence (Q5JTV8 whole entry, looked up): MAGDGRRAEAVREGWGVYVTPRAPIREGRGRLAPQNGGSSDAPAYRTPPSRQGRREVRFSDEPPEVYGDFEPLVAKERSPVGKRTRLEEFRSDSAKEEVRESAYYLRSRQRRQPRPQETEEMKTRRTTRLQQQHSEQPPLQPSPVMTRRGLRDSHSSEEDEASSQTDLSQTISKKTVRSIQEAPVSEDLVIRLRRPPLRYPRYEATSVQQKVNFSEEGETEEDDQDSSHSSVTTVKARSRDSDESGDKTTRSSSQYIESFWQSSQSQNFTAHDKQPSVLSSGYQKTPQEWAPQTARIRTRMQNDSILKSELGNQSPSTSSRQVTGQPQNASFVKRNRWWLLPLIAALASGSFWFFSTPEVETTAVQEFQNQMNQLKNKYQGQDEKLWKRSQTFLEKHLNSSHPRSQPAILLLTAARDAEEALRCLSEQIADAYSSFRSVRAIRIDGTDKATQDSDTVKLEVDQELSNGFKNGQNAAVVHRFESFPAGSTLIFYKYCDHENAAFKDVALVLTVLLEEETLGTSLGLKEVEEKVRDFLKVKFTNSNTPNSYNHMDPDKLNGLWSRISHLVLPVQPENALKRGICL
Left-right determination factor 2 (Homo sapiens), sequence (O00292 whole entry, looked up): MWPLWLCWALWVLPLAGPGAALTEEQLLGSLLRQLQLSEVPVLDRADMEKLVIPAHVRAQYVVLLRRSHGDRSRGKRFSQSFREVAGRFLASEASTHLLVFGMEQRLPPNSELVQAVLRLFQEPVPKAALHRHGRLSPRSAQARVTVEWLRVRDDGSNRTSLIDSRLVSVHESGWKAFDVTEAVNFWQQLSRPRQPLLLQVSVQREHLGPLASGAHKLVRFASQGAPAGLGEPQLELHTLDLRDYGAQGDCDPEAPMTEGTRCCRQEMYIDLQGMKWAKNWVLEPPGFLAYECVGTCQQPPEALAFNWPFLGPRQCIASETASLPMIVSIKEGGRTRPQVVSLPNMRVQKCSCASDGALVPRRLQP

Turning to `COC(=O)[C@H](C)NC(=O)CCC1CC(OC(=O)NCCc2ccc(F)cc2)CC2(CCCC(COC(=O)NCCOc3ccccc3)O2)O1` (stereo not given in full), the composite z-score in assay [1] came out at 1.36; in [3] it was 0.781; in assay [4], 1.55; in assay [5], 0.236; in assay [6], 0.055; in assay [7], 0.123. Further, the composite z-score in assay [8] is -0.109; in assay [9] it was 0.928; in assay [10], 0.837; with Albumin (Bos taurus) it was 0.752; in assay [12] it was -0.029; in assay [13], -0.0921. Besides, the composite z-score in assay [14] is 0.282; in assay [15], 1.21; in [16], -0.0401; in the assay with Sam68 (KHDRBS1), 1.31; in [17], 1.03; in assay [18], 1.02. In addition, the z-score in assay [2] is -0.213. For the same compound, in assay [11], the composite Z-score is 0.59 (inactive).

As to `COC(=O)[C@H](C)NC(=O)CCC1CC(OC(=O)NCCc2ccc(F)cc2)CC2(CCCC(COC(=O)NCCc3ccccc3OC)O2)O1` (stereo not given in full), the composite z-score in assay [1] is 1.35; in assay [3], 0.638; in [4], 0.48; in assay [5], -0.211; in assay [6], -0.0403; in assay [7], 0.0141. The composite z-score in [8] is 0.177; in [9] it was 0.195; in [10] it was 0.434; with Albumin (Bos taurus) it was 0.335; in assay [12], -0.0288; in assay [13] it was -0.0061. For the same compound, the composite z-score was 0.244 in assay [14]; 1.25 in [15]; 0.0635 in assay [16]; 1.29 with Sam68 (KHDRBS1); 0.559 in [17]; 0.924 in [18]. Also, in [2], the z-score is -0.466. In [11], the composite Z-score was 0.353 (inactive).

Turning to `CCOC(=O)[C@H](Cc1ccccc1)NC(=O)CCC1CC(OC(=O)NCc2cccc3ccccc23)CC2(CCCC(COC(=O)NCc3ccc4c(c3)OCO4)O2)O1` (stereo not given in full), the composite z-score was 0.524 in assay [1]; 0.284 in assay [3]; -0.29 in assay [4]; -0.457 in assay [5]; -0.104 in [6]; 0.214 in assay [7]. Further, the composite z-score in assay [8] is -0.299; in [9], 0.629; in [10] it was -0.382; with Albumin (Bos taurus), 0.85; in assay [12], 0.0824; in assay [13], -0.148. The composite z-score is 0.509 in assay [14]; 0.831 in [15]; 0.404 in [16]; 0.477 in the assay with Sam68 (KHDRBS1); -0.054 in [17]; 0.0672 in [18]. The compound also displayed a z-score in [2] of 1.08. In addition, the composite Z-score in [11] was 0.464 (inactive).

Take `CC(C)(C)N1C(=O)[C@H]2[C@@H]3C(=CC[C@H]2C1=O)C(=O)[C@H]1O[C@H]1[C@H]3O`: the composite z-score is -2.12 in assay [1]; 0.341 in [3]; -1.08 in assay [4]; -1.48 in assay [5]; -0.0735 in assay [6]; -0.273 in assay [7]. Moreover, the composite z-score is -0.571 in [8]; -0.139 in [9]; -0.0321 in [10]; 0.0159 in the assay with Albumin (Bos taurus); -0.0976 in assay [12]; -0.154 in assay [13]. Further, the composite z-score in assay [14] is -0.444; in assay [15] it was -0.511; in assay [16], -0.058; with Sam68 (KHDRBS1), -0.657; in assay [17] it was 1.04; in assay [18], -0.721. This compound returned a z-score in [2] of -4.79. For the same compound, the composite Z-score in assay [11] was 0.321 (inactive).

As for `COc1cccc([C@H]2Oc3ccc(OC)cc3C(=NOCC[C@@H]3C=C[C@H](OC(C)=O)[C@@H](COC(C)=O)O3)[C@@H]2O)c1`, the composite z-score in assay [1] was 0.687; in [3] it was 0.492; in assay [4], -0.547; in assay [5], -0.314; in assay [6] it was -0.0865; in assay [7], -0.0553. For the same compound, the composite z-score in assay [8] is 0.197; in [9], 0.786; in assay [10], 0.635; with Albumin (Bos taurus) it was 0.869; in assay [12] it was 0.0293; in [13], -0.213. Further, the composite z-score in [14] stood at 0.36; in [15], 0.788; in assay [16] it was 0.687; in the assay on Sam68 (KHDRBS1) it was 0.785; in [17] it was 0.503; in assay [18], 0.794. This compound yielded a z-score in [2] of -0.544. For the same compound, in assay [11], the composite Z-score is 0.551 (inactive).
